In PubChem BioAssay (NCATS):
Inconclusive results are not listed. The source made the active and inactive calls. Unless noted, calls come from the whole dose curve.

Experiment: qHTS for Inhibitors of the Functional Ribonucleoprotein Complex (vRNP) of Lassa (LASV) Arenavirus: Viability assay - alamar blue signal for LASV Primary Screen (AID 1347083; calls by dose curve; tested in HEK293 reporter line; note: nearly all actives have a fitted effect of over 80% in size; note: potency is the fitted concentration of half-maximal effect; for activity change, negative = reduced viability: % is set by controls: 0 for no effect and ±100 for the full control effect)
Conditions: cell viability, alamar blue fluorescence (LASV minigenome counter-screen); series mostly up to 57.5 µM; activity change, negative = reduced viability: at the top concentration

| Compound | activity change, negative = reduced viability | Potency |
| --- | --- | --- |
| CCCCCCC/C=C/C=O | 12% [at 115 µM] (inactive) | – |
| C[C@@]12C(=O)OC(=O)[C@@]1(C)C1CCC2O1 | – | 19.3 µM (active) |
| CC(=O)OC1(C)CC(C)C(=O)C(C(O)CC2CC(=O)NC(=O)C2)C1 (stereo not drawn) | -146% (inactive) | – |
| Oc1cc(-c2nc(-c3ccccc3)[nH]c2-c2ccncc2)ccc1Cl | – | 1.53 µM (active) |
| CC(C=CC(=O)NO)=C[C@@H](C)C(=O)c1ccc(N(C)C)cc1 | – | 15.3 µM (active) |
| COc1cc2c(cc1O)CCC1C2CC[C@@]2(C)C1CC[C@@H]2O (stereo partly drawn) | – | 5.44 µM (active) |
| COCCOc1nc(-c2ccc(Cl)c(Cl)c2)n(-c2ccc(NC(=O)CCl)cc2)n1 | -32.2% (inactive) | – |
| C=C1C(=O)C=C[C@]2(C)C[C@@H]3OC(=O)[C@](C)(O)[C@H]3C[C@@H]12 | – | 14.1 µM (active) |
| O=C(O)C=Cc1ccc(O)c(O)c1 | – | 43.2 µM (active) |
| CC(=O)OC1C(O)C(C)OC(OC2C(OC(=O)C3CCC4C(C3)OC3(CC(OC(=O)/C=C/c5ccccc5)C(C)CO3)C43CO3)OC(C)C(O)C2OC(C)=O)C1O (stereo not drawn) | – | 0.178 µM (active) |
| Cc1ncnc2nc[nH]c12 | – | 1.58 µM (active) |
| Oc1ccc(C2=Cc3ccc(O)cc3OC2)cc1 | – | 24.3 µM (active) |

Experiment: Cytotoxicity counterscreen for inhibitors of SARS-CoV-2 cell entry (AID 1645845); note: nearly all actives have a fitted effect of over 50% in size; for activity change, negative = cytotoxicity: % is set by controls: 0 for no effect and ±100 for the full control effect
Conditions: cell viability (SARS-CoV-2 entry assay cells); series mostly up to 57.1 µM; activity change, negative = cytotoxicity: at the top concentration
Outline: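 Expi293F/hACE2 cells seeded overnight; cpd pin-transferred in DMSO, 1 h preincubation, + media, 48 h 37 C 5% CO2; ATPLite 1step luminescence; normalized to cells and no cells.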

| Compound | activity change, negative = cytotoxicity | outcome |
| --- | --- | --- |
| COC(=O)Nc1nc2ccc(C(=O)c3ccc(F)cc3)cc2[nH]1 | -10.8% (inactive) | – |
| COc1ccc(COc2cc3oc(=O)c4cc(C(C)O)ccc4c3cc2OC)cc1 (stereo not drawn) | -2.23% (inactive) | – |
| COc1ccc(-n2c(C)c([N+](=O)[O-])c3ccc(O)cc32)cc1 | -19.8% (inactive) | – |
| CCOC(=O)N1CCN(/[N+]([O-])=N/Oc2ccc([N+](=O)[O-])cc2[N+](=O)[O-])CC1 | 4.51% (inactive) | – |
| Cc1cc(Nc2ncnc3ccc(-c4ccc(CNCCS(C)(=O)=O)o4)cc23)ccc1Oc1ccn2ncnc2c1 | -6.61% (inactive) | – |
| Oc1ccc2ccccc2c1SSc1c(O)ccc2ccccc12 | 0.556% (inactive) | – |
| C[C@]12CC[C@H](O)CC1=CCC1C2CC[C@]2(C)C(n3cnc4ccccc43)=CCC12 (stereo partly drawn) | – | inactive |

Experiment: Primary qHTS to identify inhibitors of SARS-CoV-2 cell entry (AID 1645846); note: nearly all actives have a fitted effect of over 45% in size; note: potency is the fitted concentration of half-maximal effect
Conditions: SARS-CoV-2 pseudovirus cell entry assay, luminescence; activity change, negative = inhibition: at 57.1 µM (top of the series) unless noted; series mostly up to 57.1 µM
Outline: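 Data are normalized to wells receiving SARS-CoV-2-S pseudoparticles and those given bald particles. Entry signal was luciferase luminescence in stable hACE2 Expi293F cells, 48 hr post-infection, after 1 hr compound pretreatment.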

| Compound | activity change, negative = inhibition | Potency | outcome |
| --- | --- | --- | --- |
| CCN(CC)CCCC(C)Nc1nc(C)cc(Nc2ccc3nc(C)cc(N)c3c2)n1 (stereo not drawn) | -23.9% | – | – |
| COC(=O)Nc1nc2ccc(C(=O)c3ccc(F)cc3)cc2[nH]1 | – | 1.26 µM (active) | – |
| COc1ccc(COc2cc3oc(=O)c4cc(C(C)O)ccc4c3cc2OC)cc1 (stereo not drawn) | -25.6% | – | – |
| COc1ccc(-n2c(C)c([N+](=O)[O-])c3ccc(O)cc32)cc1 | -4.69% | – | – |
| CN1c2ccccc2C(=O)N2CCc3c([nH]c4ccccc34)C21 (stereo not drawn) | – | 6.31 µM (active) | – |
| CCOC(=O)N1c2ccc(C(F)(F)F)cc2[C@@H](N(Cc2cc(C(F)(F)F)cc(C(F)(F)F)c2)C(=O)OC)C[C@H]1CC | – | – | inactive |
| C[C@]12CC[C@H](O)CC1=CCC1C2CC[C@]2(C)C(n3cnc4ccccc43)=CCC12 (stereo partly drawn) | – | – | inactive |
| O=C(NC1CC1)c1cccc(-c2ccc3c(NC(=O)C4CC4)n[nH]c3c2)c1 | – | 7.94 µM (active) | – |
| COc1cc(C)c(Sc2cnc(NC(=O)c3ccc(CNC(C)C(C)C)cc3)s2)cc1C(=O)N1CCN(C(C)=O)CC1 (stereo not drawn) | -95.3% | – | – |
